Data taken from the supplement of paper PMC10849652.
About 7,900 targets were measured; listed, in parts, are those with a hit and a random draw of the rest. About 0.6% of all pairs of compound and target were hits. Unmarked numbers belong to inactive results.

What was measured:
Assay in all cases: log2 fold change, soluble protein after heating vs DMSO (PISA); higher = thermal stabilisation; K562 cells, 10 uM, 30 min; active = over 0.2 and 3.5 SD of the protein, either way, in both replicates (recomputed)
erlotinib = compound: C#Cc1cccc(Nc2ncnc3cc(OCCOC)c(OCCOC)cc23)c1 [erlotinib]
Procedure, shortened: (§1)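 Aliquots of K562 cells (2×10^6 cells/mL) treated with 10 μM compound for 30 min were heated for 3 min over 48°C-58°C. After pooling and extraction in PBS with 0.5% NP-40 at 4°C, soluble protein from a 21,000xg, 90 min spin was quantified by TMTpro 16plex LC-MS/MS with channel sums equalised. Thermal stability is expressed against control samples, from duplicates, as a log2 fold change.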

[1] = compound: C/C(=N\NC(=O)C1=CC(=CC=C1)S(=O)(=O)N2CCOCC2)/C3=C(C=CC(=C3)Cl)O
Procedure, shortened: as §1

[2] = compound: C1=CC(=C(C=C1Cl)C2=NC3=NC=CN=C3C(=N2)NC4=CC=NC=C4)F
Procedure, shortened: as §1

[3] = compound: C1=CC(=CC=C1C2=NC3=C(N2)C=C(C=C3)C(=O)N)OC4=CC=C(C=C4)Cl
Procedure, shortened: as §1

[4] = compound: C1=CC2=C(C=CC(=C2)/C=C\3/C(=O)NC(=NCC4=CC=CS4)S3)N=C1
Procedure, shortened: as §1

[5] = compound: C1=CC2=NC=CN=C2C=C1/C=C/3\C(=O)NC(=O)S3
Procedure, shortened: as §1

[6] = compound: C1=CC=C(C=C1)C2=NC(=C(N2)C3=CC=NC=C3)C4=CC(=C(C=C4)Cl)O
Procedure, shortened: as §1

[7] = compound: C1=CC=C2C(=C1)C3=NNC4=CC=CC(=C43)C2=O
Procedure, shortened: as §1

[8] = compound: C1CCN(C1)C(=O)NC2=CC=CC(=C2)NC3=NC=C(C(=N3)NCCC4=CN=CN4)Br
Procedure, shortened: as §1

[9] = compound: C1CN(CCC1(CC2=CC=C(C=C2)Cl)N)C3=NC=NC4=C3C=CN4
Procedure, shortened: as §1

IRAK-1-4 Inhibitor I = compound: C1COCCN1CCN2C3=CC=CC=C3N=C2NC(=O)C4=CC(=CC=C4)[N+](=O)[O-] [IRAK-1-4 Inhibitor I]
Procedure, shortened: as §1

ibrutinib = compound: C=CC(=O)N1CCC[C@@H](n2nc(-c3ccc(Oc4ccccc4)cc3)c3c(N)ncnc32)C1 [ibrutinib]
Procedure, shortened: as §1

[10] = compound: CC(=O)c1cnc2ccc(-c3cc(Cl)c(O)c(Cl)c3)nc2c1N[C@H]1CC[C@H](CN(C)C)CC1
Procedure, shortened: as §1

ralimetinib = compound: CC(C)(C)Cn1c(N)nc2ccc(-c3[nH]c(C(C)(C)C)nc3-c3ccc(F)cc3)nc21 [ralimetinib]
Procedure, shortened: as §1

[11] = compound: CC(C)(O)CC(=O)NCCn1ccc2ncnc(Nc3ccc(Oc4cccc(C(F)(F)F)c4)c(Cl)c3)c21
Procedure, shortened: as §1

[12] = compound: CC(C)C1=C2N=C(C=C(N2N=C1)NCC3=CC=CC=C3)NCCCCCCN
Procedure, shortened: as §1

[13] = compound: CC(C)C[C@@H](C=O)NC(=O)[C@H](CC(C)C)NC(=O)[C@H](CC(C)C)NC(=O)OCc1ccccc1
Procedure, shortened: as §1

pinometostat = compound: CC(C)N(C[C@H]1O[C@@H](n2cnc3c(N)ncnc32)[C@H](O)[C@@H]1O)[C@H]1C[C@@H](CCc2nc3cc(C(C)(C)C)ccc3[nH]2)C1 [pinometostat]
Procedure, shortened: as §1

[14] = compound: CC1=C(C(CC(=O)N1)C2=CC=C(C=C2)C(F)(F)F)C(=O)NC3=C(C=C4C(=C3)C=NN4)F
Procedure, shortened: as §1

[15] = compound: CC1=C(C2=C(C=C1)C(=O)C3=CC=CC=C3N2CCCN)C
Procedure, shortened: as §1

Chain of UniProt Q6P6C2 (Q6P6C2 whole entry, looked up): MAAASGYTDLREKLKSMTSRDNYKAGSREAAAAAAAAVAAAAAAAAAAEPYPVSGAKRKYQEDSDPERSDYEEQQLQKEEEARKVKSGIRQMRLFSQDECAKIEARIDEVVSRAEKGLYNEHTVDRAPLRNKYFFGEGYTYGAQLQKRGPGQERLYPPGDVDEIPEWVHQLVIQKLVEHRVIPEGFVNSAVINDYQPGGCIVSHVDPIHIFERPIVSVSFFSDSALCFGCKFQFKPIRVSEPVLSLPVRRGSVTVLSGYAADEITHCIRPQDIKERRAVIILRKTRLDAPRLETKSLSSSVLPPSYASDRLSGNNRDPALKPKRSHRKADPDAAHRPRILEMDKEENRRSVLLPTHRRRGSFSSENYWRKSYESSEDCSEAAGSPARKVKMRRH
Chain of UniProt Q8IUR7 (Q8IUR7 whole entry, looked up): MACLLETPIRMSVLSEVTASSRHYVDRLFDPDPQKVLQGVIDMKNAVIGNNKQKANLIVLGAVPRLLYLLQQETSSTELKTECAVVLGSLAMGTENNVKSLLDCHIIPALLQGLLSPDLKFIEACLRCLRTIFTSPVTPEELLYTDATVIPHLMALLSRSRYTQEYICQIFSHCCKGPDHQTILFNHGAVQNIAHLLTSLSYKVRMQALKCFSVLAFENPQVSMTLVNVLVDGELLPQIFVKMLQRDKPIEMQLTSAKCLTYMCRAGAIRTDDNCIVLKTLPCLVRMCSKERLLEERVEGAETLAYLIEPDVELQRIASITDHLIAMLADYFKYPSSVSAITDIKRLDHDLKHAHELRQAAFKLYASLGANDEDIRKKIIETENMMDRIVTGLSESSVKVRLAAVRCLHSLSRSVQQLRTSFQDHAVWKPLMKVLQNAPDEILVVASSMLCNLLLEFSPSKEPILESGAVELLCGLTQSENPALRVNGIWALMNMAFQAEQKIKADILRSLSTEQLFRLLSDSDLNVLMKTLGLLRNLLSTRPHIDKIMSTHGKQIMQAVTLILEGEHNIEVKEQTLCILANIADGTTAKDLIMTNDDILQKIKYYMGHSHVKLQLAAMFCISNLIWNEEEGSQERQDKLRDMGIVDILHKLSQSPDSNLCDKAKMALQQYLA
Chain of UniProt Q9UI12 (Q9UI12 whole entry, looked up): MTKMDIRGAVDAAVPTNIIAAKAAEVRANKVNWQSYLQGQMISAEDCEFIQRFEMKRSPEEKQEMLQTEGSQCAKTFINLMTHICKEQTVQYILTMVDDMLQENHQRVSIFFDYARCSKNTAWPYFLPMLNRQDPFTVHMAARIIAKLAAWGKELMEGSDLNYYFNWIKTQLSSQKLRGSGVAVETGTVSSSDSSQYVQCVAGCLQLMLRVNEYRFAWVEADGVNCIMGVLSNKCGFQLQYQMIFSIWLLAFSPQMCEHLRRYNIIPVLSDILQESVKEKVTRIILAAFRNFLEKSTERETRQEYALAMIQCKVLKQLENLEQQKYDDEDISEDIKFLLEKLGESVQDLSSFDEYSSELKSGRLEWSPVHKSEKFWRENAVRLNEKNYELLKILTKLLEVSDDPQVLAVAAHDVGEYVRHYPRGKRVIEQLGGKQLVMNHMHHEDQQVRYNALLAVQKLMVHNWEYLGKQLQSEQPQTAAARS
Chain of UniProt P52895 (P52895 whole entry, looked up): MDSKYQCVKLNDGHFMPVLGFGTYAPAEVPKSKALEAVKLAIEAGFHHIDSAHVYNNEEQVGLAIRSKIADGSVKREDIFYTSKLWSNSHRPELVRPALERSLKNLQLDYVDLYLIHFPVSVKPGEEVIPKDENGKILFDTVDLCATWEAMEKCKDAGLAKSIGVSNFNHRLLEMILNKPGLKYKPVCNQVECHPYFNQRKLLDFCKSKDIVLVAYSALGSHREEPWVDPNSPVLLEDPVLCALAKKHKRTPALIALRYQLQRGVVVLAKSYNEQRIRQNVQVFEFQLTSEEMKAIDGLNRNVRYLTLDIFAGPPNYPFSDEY
Chain of UniProt Q92560 (Q92560 whole entry, looked up): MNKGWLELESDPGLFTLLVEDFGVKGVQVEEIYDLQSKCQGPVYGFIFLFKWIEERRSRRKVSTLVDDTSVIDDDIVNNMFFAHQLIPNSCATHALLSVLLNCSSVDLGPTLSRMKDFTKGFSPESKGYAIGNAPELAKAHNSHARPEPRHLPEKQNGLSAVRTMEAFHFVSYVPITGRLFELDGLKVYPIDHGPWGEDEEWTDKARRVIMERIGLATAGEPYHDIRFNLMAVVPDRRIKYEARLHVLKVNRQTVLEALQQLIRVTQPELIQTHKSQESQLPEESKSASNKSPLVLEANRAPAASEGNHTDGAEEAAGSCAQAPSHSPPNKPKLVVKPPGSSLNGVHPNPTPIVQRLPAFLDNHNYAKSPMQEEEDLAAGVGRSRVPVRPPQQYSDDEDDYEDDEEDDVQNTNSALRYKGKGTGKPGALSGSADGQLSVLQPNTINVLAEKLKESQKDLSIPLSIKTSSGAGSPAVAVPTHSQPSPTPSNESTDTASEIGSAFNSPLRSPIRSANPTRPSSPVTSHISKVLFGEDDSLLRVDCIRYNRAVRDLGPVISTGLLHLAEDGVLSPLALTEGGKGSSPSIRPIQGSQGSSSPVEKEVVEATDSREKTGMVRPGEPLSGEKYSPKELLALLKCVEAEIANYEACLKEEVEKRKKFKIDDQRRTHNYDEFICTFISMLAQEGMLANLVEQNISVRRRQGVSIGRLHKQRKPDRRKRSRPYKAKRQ
Chain of UniProt O14965 (O14965 whole entry, looked up): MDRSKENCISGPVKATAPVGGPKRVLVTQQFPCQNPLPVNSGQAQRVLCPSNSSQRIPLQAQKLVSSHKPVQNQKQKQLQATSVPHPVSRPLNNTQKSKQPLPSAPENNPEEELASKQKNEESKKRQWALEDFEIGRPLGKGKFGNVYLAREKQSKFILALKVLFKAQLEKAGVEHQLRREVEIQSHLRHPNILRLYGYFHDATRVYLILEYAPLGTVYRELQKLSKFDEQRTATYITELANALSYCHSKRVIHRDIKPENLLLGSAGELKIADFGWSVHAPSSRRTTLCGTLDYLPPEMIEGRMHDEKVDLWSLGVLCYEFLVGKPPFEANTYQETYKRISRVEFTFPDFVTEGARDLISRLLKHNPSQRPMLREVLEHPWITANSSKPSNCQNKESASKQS
Chain of UniProt Q9NRZ7 (Q9NRZ7 whole entry, looked up): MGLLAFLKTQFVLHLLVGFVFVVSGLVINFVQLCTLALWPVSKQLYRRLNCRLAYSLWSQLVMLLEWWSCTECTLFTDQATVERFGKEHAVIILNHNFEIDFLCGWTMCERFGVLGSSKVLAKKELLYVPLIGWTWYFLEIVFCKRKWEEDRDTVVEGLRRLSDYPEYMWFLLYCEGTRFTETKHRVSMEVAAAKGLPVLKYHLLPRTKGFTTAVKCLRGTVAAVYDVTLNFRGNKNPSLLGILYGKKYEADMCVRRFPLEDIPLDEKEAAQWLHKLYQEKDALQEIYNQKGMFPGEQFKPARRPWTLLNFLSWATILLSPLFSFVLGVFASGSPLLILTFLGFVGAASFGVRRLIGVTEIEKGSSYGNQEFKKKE
Chain of UniProt Q9P287 (Q9P287 whole entry, looked up): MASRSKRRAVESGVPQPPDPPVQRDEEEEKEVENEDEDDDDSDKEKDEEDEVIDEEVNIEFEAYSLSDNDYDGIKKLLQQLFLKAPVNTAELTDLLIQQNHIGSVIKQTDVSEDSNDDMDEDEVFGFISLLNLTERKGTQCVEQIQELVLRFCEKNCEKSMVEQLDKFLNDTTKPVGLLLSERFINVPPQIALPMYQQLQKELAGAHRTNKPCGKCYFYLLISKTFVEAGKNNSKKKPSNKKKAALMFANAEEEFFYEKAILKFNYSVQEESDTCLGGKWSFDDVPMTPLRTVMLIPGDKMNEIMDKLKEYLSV
Chain of UniProt P49189 (P49189 whole entry, looked up): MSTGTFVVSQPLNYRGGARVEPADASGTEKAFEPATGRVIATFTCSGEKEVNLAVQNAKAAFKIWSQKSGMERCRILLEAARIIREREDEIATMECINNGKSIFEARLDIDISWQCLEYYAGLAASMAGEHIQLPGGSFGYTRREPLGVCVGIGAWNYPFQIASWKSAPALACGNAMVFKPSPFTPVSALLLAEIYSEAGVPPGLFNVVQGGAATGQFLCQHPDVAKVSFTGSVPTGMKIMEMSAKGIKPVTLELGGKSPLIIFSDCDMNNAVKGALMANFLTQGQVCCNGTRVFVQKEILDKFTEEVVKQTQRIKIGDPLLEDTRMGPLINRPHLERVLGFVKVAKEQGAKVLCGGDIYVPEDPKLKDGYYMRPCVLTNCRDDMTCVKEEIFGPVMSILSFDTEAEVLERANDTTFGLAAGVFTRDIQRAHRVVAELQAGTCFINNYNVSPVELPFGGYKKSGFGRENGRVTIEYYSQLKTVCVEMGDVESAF
Chain of UniProt P31751 (P31751 whole entry, looked up): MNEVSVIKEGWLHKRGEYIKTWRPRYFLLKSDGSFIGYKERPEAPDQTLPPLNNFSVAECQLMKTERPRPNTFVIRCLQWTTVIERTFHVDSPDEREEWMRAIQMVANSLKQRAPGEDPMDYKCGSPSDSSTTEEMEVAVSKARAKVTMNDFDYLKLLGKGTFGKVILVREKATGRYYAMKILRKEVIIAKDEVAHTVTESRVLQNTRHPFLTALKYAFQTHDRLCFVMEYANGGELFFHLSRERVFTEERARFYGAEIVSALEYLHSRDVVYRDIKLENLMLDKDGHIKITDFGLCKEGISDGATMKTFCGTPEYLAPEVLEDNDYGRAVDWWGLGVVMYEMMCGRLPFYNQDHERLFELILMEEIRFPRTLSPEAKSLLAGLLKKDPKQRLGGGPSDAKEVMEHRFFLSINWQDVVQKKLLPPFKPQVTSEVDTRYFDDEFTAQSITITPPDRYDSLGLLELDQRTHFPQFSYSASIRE

Target	log2 fold change (erlotinib)	log2 fold change [1]	log2 fold change [2]	log2 fold change [3]	log2 fold change [4]	log2 fold change [5]	log2 fold change [6]	log2 fold change [7]	log2 fold change [8]	log2 fold change [9]	log2 fold change (IRAK-1-4 Inhibitor I)	log2 fold change (ibrutinib)	log2 fold change [10]	log2 fold change (ralimetinib)	log2 fold change [11]	log2 fold change [12]	log2 fold change [13]	log2 fold change (pinometostat)	log2 fold change [14]	log2 fold change [15]
ALKBH5 (UniProt Q6P6C2)	0.176	-0.637 (active)	-0.126	0.139	0.056	-0.067	0.015	-0.032	-0.087	0.113	0.015	0.05	0.053	0.049	0.025	0.198	-0.016	-0.013	0.029	0.086
AKR1C2 (UniProt P52895)	0.07	0.014	-0.101	-0.092	0.001	0.085	0.292	-0.038	0.044	-0.028	-0.218	0.006	-0.043	-0.015	0.099	-0.16	-0.043	0.049	0.008	-0.063
ARMC8 (UniProt Q8IUR7)	-0.079	-0.029	-0.029	0.027	-0.047	0.013	0.051	-0.005	-0.002	-0.027	-0.025	-0.017	0.036	0.084	-0.011	-0.01	-0.093	-0.021	-0.025	-0.07
APOB (UniProt P04114)	0.062	0.008	0.042	-0.024	-0.018	0.05	0.046	-0.011	0.018	-0.174	0.042	-0.012	0.045	-0.239	-0.295	-0.438	0.403	-0.171	0.066	0.021
BECN1 (UniProt Q14457)	-0.007	-0.035	0.043	-0.042	-0.001	0.085	-0.043	0.008	0.002	-0.042	-0.003	-0.018	0.003	-0.004	-0.011	-0.031	-0.015	-0.032	-0.058	0.084
ALDH9A1 isoform 3 (UniProt P49189)	-0.025	0.016	0.043	0.027	-0.004	0.003	0.037	-0.007	-0.018	0.051	0.059	0.025	0.003	-0.047	-0.004	0.019	-0.022	-0.013	0.028	-0.003
APPL1 (UniProt Q9UKG1)	-0.049	0.162	0.055	0.012	0.055	0.016	0.038	-0.029	0.014	0.003	0.016	-0.067	-0.074	-0.024	0.037	0.006	0.069	0.059	-0.15	-0.011
AKT2 (UniProt P31751)	0.014	0.096	0.094	0.027	0.068	-0.023	0.019	0.028	-0.068	0.144	-0.013	-0.033	-0.039	-0.015	-0.027	-0.179	0	-0.016	0.023	-0.011
ACSM3 (UniProt Q53FZ2)	0.078	0.01	0.076	-0.235	0.088	-0.009	-0.078	-0.072	0.009	0.01	0	-0.021	-0.11	-0.003	-0.397 (active)	-0.155	-0.086	0.046	-0.001	0.041
ATP6V1H (UniProt Q9UI12)	-0.055	0.015	0.034	0.035	-0.008	0.045	-0.131	0.024	-0.051	-0.097	-0.011	-0.033	-0.065	0.007	-0.014	-0.241 (active)	0.043	-0.002	-0.006	0.028
BCCIP (UniProt Q9P287)	-0.024	0.045	0.019	-0.027	-0.029	0.015	0.013	0.035	-0.036	0.114	-0.025	-0.063	-0.06	-0.005	0.002	0.035	0.015	0.073	-0.041	0.255 (active)
ADH5 (UniProt P11766)	-0.012	0.034	0.05	-0.016	0.001	0.007	-0.039	0.002	0.004	0.037	0.038	0.011	0.014	-0.097	-0.02	0.05	-0.041	-0.05	0.01	0.019
ADD3 (UniProt Q9UEY8)	0.018	0	-0.008	0.025	0.02	0.013	-0.025	-0.024	-0.015	0.031	0.063	0.025	-0.29 (active)	-0.011	0.008	0.097	0.018	-0.034	0.019	0.014
BAP1 (UniProt Q92560)	0.182	-0.013	-0.142	-0.048	-0.128	0.06	-0.104	-0.05	-0.078	-0.088	-0.038	-0.056	-0.125	0.06	-0.014	-0.217	0.048	0.163	-0.116	-0.17
AURKA (UniProt O14965)	0.181	0.018	-0.055	-0.061	-0.08	-0.028	0.028	0.462	0.707 (active)	-0.313	-0.05	0.193	0.914 (active)	0.062	-0.056	-0.128	0.16	0.033	0.001	0.059
AGPAT3 isoform 3 (UniProt Q9NRZ7)	0.009	-0.008	0.028	-0.009	0.028	0.12	0.04	0.006	0	0.067	0.012	0	-0.024	-0.02	-0.001	-0.071	-0.001	0.034	-0.011	0.03
